Molecules are shown by their SMILES. Where “and” joins values, the source holds several entries; their conditions need not be identical. Equal entries are not always repeated. A structure can be active in one record and inactive in another. Calls of active or inactive are those of the source. How the source made its calls: active means hit-call score of the fitted dose curve at least 0.9, where 1 is the maximum; inactive means score below 0.9.

The nature of one test: ATG_AP_2_CIS: Attagene CIS-FACTORIAL HepG2 Assay for human Activator Protein 2 (AP-2) (AID 2282932). The conditions noted are these: HepG2 AP-2 cis-reporter, Attagene transcription factor profiling; AC50: actives raise or lower the signal unless noted; outcome: actives raise or lower the signal unless noted. In short, it runs like this:
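Bidirectional curve fitting against DMSO was applied to reporter mRNA signals from HepG2 cells 24 h after dosing. Cis-promoter reporter units, transiently transfected, were read by RT-PCR plus capillary electrophoresis.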
As for `O=C(CC(=O)C(F)(F)C(F)(F)C(F)(F)F)c1cccs1`, the outcome was “inactive [setting not given]”.

Usually AC50 stands for the midpoint of the concentration-response curve, whichever way the signal moves. On to `C=C(c1ccc(C(=O)O)cc1)c1cc2c(cc1C)C(C)(C)CCC2(C)C`, for which the AC50 was 18.3 µM (active) and 34.7 µM (active).

Turning to `CC(=O)Nc1ccc(O)cc1`, the call was inactive.

As to `OCC(CO)(CBr)CBr`, the result was inactive.

With `CCN(CC)CC`, the compound was classed as inactive.

For the compound `c1cnc2c(c1)ccc1cccnc12`, the AC50 was 5.84 µM (active) and the outcome was inactive.

With `CCCCc1ccc2ccccc2c1S(=O)(=O)O`, the result was inactive.

The next test is described as follows: ATG_BRE_CIS: Attagene CIS-FACTORIAL HepG2 Assay for human Bone Morphogenetic Protein (BMP) Response Element (BRE) (AID 2282933). Conditions: HepG2 BMP response element reporter, Attagene transcription factor profiling; actives raise or lower the signal. In short, it runs like this: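 HepG2 cells transiently transfected with multiplexed cis-element reporter units were dosed with chemical for 24 h. Reporter mRNA was measured by RT-PCR with fluorescent labelling, HpaI digestion and capillary electrophoresis; bidirectional fitting relative to DMSO.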
Turning to `CN(Cc1cnc2nc(N)nc(N)c2n1)c1ccc(C(=O)N[C@@H](CCC(=O)O)C(=O)O)cc1`, the outcome was inactive.

For `CCCCCCCCCCCC[N+](C)(C)Cc1ccccc1`, the outcome was inactive.

Consider `Cc1ccc(C(=O)c2ccccc2)cc1`, for which the outcome was inactive.

Regarding `O=CC(F)(F)C(F)(F)C(F)(F)C(F)F`, the call was inactive.

Turning to `O=C1NS(=O)(=O)c2ccccc21`, the compound was called inactive.

For the compound `Cc1cc(C(C)(C)C)c(O)c(C(C)(C)C)c1`, the compound was classed as inactive.

`CCCCCCCCCCCC(=O)O`: the compound was classed as inactive.

For `Cc1[nH]nc2c1N=C(c1ccccc1Cl)c1cc([N+](=O)[O-])ccc1N2`, the compound was classed as inactive.

For the compound `CCCCC=O`, the compound was called inactive.

As to `CN(C)c1ccc(C(=C2C=CC(=[N+](C)C)C=C2)c2ccccc2)cc1`, the call was inactive.

As for `O=C1OC2(c3ccccc31)c1cc(I)c(O)c(I)c1Oc1c2cc(I)c(O)c1I`, the AC50 is 88.1 µM (active) and 82.7 µM (active); the compound was classed as inactive.

As to `CC(O)COc1ccccc1` (stereo not given), the outcome was inactive.

As for `N=C(N)c1ccc(OCCCCCOc2ccc(C(=N)N)cc2)cc1`, the AC50 was 23.3 µM (active).

Take `CCCCC(CC)C(=O)O` (stereo not given): the call was inactive.

For `Cc1ccc2ccc3ccc(C)cc3c2c1`, the call was inactive.

In the case of `O=C(c1ccccc1)c1ccccc1`, the compound was classed as inactive.

`COCN(COC)c1nc(N(COC)COC)nc(N(COC)COC)n1`: the call was inactive.

Consider `Cc1ccccc1C(OCCN(C)C)c1ccccc1` (stereo not given), for which the call was inactive.

Take `O=C(CCCN1CCC(O)(c2ccc(Cl)cc2)CC1)c1ccc(F)cc1`: the call was inactive.

Take `CCCCCCCCCCCCCCC`: the compound was classed as inactive.

Take `NC(=NCCCCCCN=C(N)/N=C(\N)Nc1ccc(Cl)cc1)/N=C(\N)Nc1ccc(Cl)cc1`: the AC50 was 3.85 µM (active) and 3.17 µM (active); the result was inactive.

Regarding `O=C(NO)c1ccccc1`, the AC50 is 21 µM (active) [middle of 4 runs].

For `CCCCc1oc2ccccc2c1C(=O)c1cc(I)c(OCCN(CC)CC)c(I)c1`, the result was inactive.

With `O=C(CC(=O)C(F)(F)C(F)(F)C(F)(F)F)c1cccs1`, the result was inactive.

On to `C=C(c1ccc(C(=O)O)cc1)c1cc2c(cc1C)C(C)(C)CCC2(C)C`, for which the outcome was inactive.

For `CC(=O)Nc1ccc(O)cc1`, the compound was classed as inactive.

Turning to `OCC(CO)(CBr)CBr`, the compound was classed as inactive.

On to `CCN(CC)CC`, for which the result was inactive.

Regarding `c1cnc2c(c1)ccc1cccnc12`, the compound was classed as inactive.

`CCCCc1ccc2ccccc2c1S(=O)(=O)O`: the outcome was inactive.

The values above are taken from PubChem BioAssay (EPA / NIEHS).
